The entries come from a sample that favours hits as a whole.
CapD inh = CapD enzyme inhibition | 0.23% of 140,000 active | z-score (no concentration beside the values) | purified CapD enzyme, fluorescence intensity read-out; hits give low values; in the data active means z-score mostly below about -2.9, no sharp cut-off; inactive means mostly above about -1.9
Each line names hits and unclear results; the compound was inactive in the other large screens.

O=C(O)CC(C(=O)O)N1C(=O)/C(=C/c2ccc(-c3ccc(Br)cc3)o2)SC1=S (stereo unspecified)	CapD inh -4.46
COc1ccc(C2CCCCC2)cc1	none
O=C(NC1CCCCC1)c1cc(-c2ccco2)on1	CapD inh -4
c1ccc2c(c1)sc1ccccc12	CapD inh -10.1
CCCCn1c(=O)nc2n(-c3ccc([N+](=O)[O-])cc3)c3ccccc3cc-2c1=O	none
CCOc1ccc(C=C(C#N)C#N)cc1	none
CCOC(=O)/C(C#N)=C/Nc1ccn[nH]1	none
COc1ccc(-n2nc(C(=O)N(C)c3ccccc3)c3c4ccccc4n(C)c3c2=O)cc1	CapD inh -4.31
FC(F)(F)c1nn(-c2ccccc2)c(-c2ccccc2)c1OCc1ccccc1	none
CON(C)C(=O)c1ccc2cc[nH]c2c1	none
O=C(CSc1nnc(-c2ccco2)c(-c2ccco2)n1)Nc1ccc(C(=O)O)cc1	CapD inh -10.9
COc1ccc2oc(/C=C/N(C)C)c(C(=O)c3ccc(Br)cc3)c2c1	CapD inh -3.27
CC1Cc2ccccc2N1C(=O)c1cccc(C(=O)N2c3ccccc3CC2C)n1 (stereo unspecified)	none
O=C(NCc1cccs1)c1cc(-c2ccco2)on1	none
Cc1ccc(S(=O)(=O)c2nc(NC3CCS(=O)(=O)C3)sc2Cl)cc1 (stereo unspecified)	none
O=C(Cc1ccccc1)c1ccc(O)cc1	none
COc1ccc(-n2nc(C(=O)N3CCCC3)c3c4ccccc4n(C)c3c2=O)cc1	none
COc1cc2[nH]c3c(=O)n(Cc4ccc(Cl)cc4)cnc3c2cc1OC	none
Cc1cc(/N=C/C=C2\N(C)c3ccccc3C2(C)C)n(CCC#N)n1	CapD inh -4.36
COc1ccc(-n2nc(C(=O)N(C)Cc3ccccc3)c3c4ccccc4n(C)c3c2=O)cc1	none
Cc1cc(/N=C/c2cc(C)n(Cc3ccccc3)c2C)n(CCC#N)n1	none
CC(C)(C)OC(=O)N(CCOC(=O)N1CCC(O)(c2cccc(C(F)(F)F)c2)CC1)Cc1cccc2ccccc12	none
CC1Cc2ccccc2N1S(=O)(=O)c1ccccc1 (stereo unspecified)	none
CC(C)C(=O)N(c1ccc2oc(=O)sc2c1)S(=O)(=O)c1cccs1	none
CN1c2ccsc2C(=O)/C(=C\Nc2ccncc2)S1(=O)=O	none
Cc1cccc2sc(NC(=O)c3sc4ncn(CC(=O)Nc5cccc(C(F)(F)F)c5)c(=O)c4c3C)nc12	none
Cc1ccc(S(=O)(=O)c2nc(C)oc2N(C)C)cc1	CapD inh -3
C=CCOc1ccc(CN2CCN(C(=O)OCCN(C/C=C/c3ccccc3)C(=O)OC(C)(C)C)CC2)cc1	none
COc1ccc(CCNS(=O)(=O)N(C)C)cc1	none
Cc1ccc(-c2nc(S(=O)(=O)c3ccc(C)cc3)c(N(C)C)o2)cc1	none
COC(=O)c1sc(-c2ccc(C(C)(C)C)cc2)cc1N	none
CCOc1ccc(CCNC(=O)C(C)CC)cc1 (stereo unspecified)	none
CC(C)c1ccc(C2=CC(=O)C=CC2=O)cc1	none
CC(=O)Nc1ccc(N/C(C)=C/C(=O)c2cccnc2)cc1	CapD inh -4.06
COc1ccc(CN2CCCCCC2)cc1	none
COCCOC(=O)C1=C(N)OC(C)=C(C(C)=O)C12C(=O)Nc1ccc(Br)cc12 (stereo unspecified)	none
CC(C)(C)NC(=O)c1ccc2c(c1)C(=O)N(Cc1ccco1)C2=O	none
CN1CCC(=C2c3ccccc3CC(=O)c3sccc32)CC1	none
O=C1NCCC/C1=N/Nc1ccccc1	CapD inh -3.88
CC1(C)OC2OC(COC(=O)/C=C/c3ccccc3)C3OC(C)(C)OC3C2O1 (stereo unspecified)	none
Cc1c(C(=O)NC(C)c2ccccc2)sc2ncnc(N3CCN(c4ccccn4)CC3)c12 (stereo unspecified)	none
CCOC(=O)c1nc2ccccc2c(C)c1C	none
COc1ccc(C(=O)NNC(=O)OCCC2CCCCC2)cc1	none
O=C(Nc1ccccc1[N+](=O)[O-])c1cccc(S(=O)(=O)Nc2ccc(C(=O)N3CCOCC3)cc2)c1	none
CC(COC(=O)N1CCN(c2ncnc3sccc23)CC1)c1ccccc1 (stereo unspecified)	none
O=C(c1cc(-c2ccco2)on1)N(C1CCCCC1)C1CCCCC1	none
O=C(CCCn1c(SCc2cc(=O)n3cc(Cl)ccc3n2)nc2ccccc2c1=O)NCc1cccc(Cl)c1	none
C/C(=N\O)c1ccc(C)nc1	none
CCCc1cc2c(=O)c(-c3ccc4c(c3)OCCO4)c(C(F)(F)F)oc2c(C=[N+](C)C)c1O	none
O=C(Cc1ccccc1)c1cc(O)c(O)cc1O	CapD inh -7.55
FC(F)=C(F)CCSc1ncn(-c2ncc(C(F)(F)F)cc2Cl)n1	none
COc1ccccc1-c1c(C)nn2c(N3CCc4ccccc43)cc(C)nc12	none
CCOC(=O)c1nc2ccccc2n(C(C)=O)c1=O	CapD inh -6.62
O=C(O)CCCC(=O)N1CCC(N2C(=O)Cc3ccccc32)CC1	none
CCOC(=O)C1=C(C)N=c2s/c(=C\c3cccc(OC(C)=O)c3)c(=O)n2C1c1ccccc1OC(C)C (stereo unspecified)	none
Cc1ccc(N/N=C2/CCCNC2=O)cc1	none
O=C(OCc1cc(C(F)(F)F)ccc1F)N1CCN(Cc2ccccc2OCc2ccccc2)CC1	none
CCC(Nc1ccccc1)C(=O)N/N=C/c1ccccc1O (stereo unspecified)	none
CCOc1nc(S(=O)(=O)c2ccc(C)cc2)c(Cl)s1	none
Nc1ccccc1C(=O)Cc1ccccc1	none
CC1CCN(CN2C(=O)/C(=C\c3ccccc3Cl)SC2=S)CC1	none
S=c1c2c(nc3nc[nH]n13)CCC2	CapD inh -5.7
O=C(NC1CCCC1)c1cc(-c2ccc(O)cc2)on1	none
CCOC(=O)C1=C(N)n2c(s/c(=C/c3ccco3)c2=O)=C(C(=O)OCC)C1c1ccco1 (stereo unspecified)	CapD inh -4.2
COc1ccc(/C=C(\C#N)C(N)=O)cc1OC	none
CCC1CCCCN1C(=O)CSc1ccc(Cl)cc1 (stereo unspecified)	none
Cc1cc(C)nc(NS(=O)(=O)c2ccc(NC(=O)c3cc([N+](=O)[O-])cc([N+](=O)[O-])c3)cc2)n1	none
N#CC(=C1CCCCC1)c1nc(-c2ccccc2)cs1	none
COc1ccc(N/C(C)=C/C(=O)c2ccccc2)cc1	none
COC(=O)c1ccccc1NC(=O)c1cc(-c2ccco2)on1	none
COc1ccc(C(=O)Nc2cc(C(C)=O)c(/C=C/N(C)C)oc2=O)cc1	none
O=C(/C=C/c1ccc(Cl)cc1)C1(O)CCCCC1	none
Cc1c(C#N)sc2ccccc12	none
CCN(CC)CCOC(=O)c1ccc(NC(=O)CN2C(=O)/C(=C/c3ccccc3)SC2=S)cc1	none
Cc1noc(/C=C/N(C)C)c1S(=O)(=O)NC1CCCCC1	CapD inh -4.21
CCC1CCCCN1C(=O)CSc1nnc(-c2ccc(Cl)cc2)o1 (stereo unspecified)	CapD inh -4.75
CCOC(=O)C1=C(N)n2c(s/c(=C\c3ccco3)c2=O)=C(C#N)C1c1ccco1 (stereo unspecified)	none
O=C(CSc1nnc2sc3ccccc3n12)Nc1ccc2ccccc2c1	none
CN1CCN(c2ccccc2NC(=O)C2c3ccccc3C(=O)N(C)C2c2cn(C)c3ccccc23)CC1 (stereo unspecified)	none
Cc1cc([N+](=O)[O-])c(C)cc1-c1ccc(/C=N/c2c(-c3ccco3)nc3ccccn23)o1	none
COC(=O)c1ccc(/C=N/NC(=O)CSc2nnc(C)n2-c2ccccc2)cc1	none
COc1ccc([S+]2CCCCC2)cc1	CapD inh -4.91
COc1cc(C(C#N)N2CCOCC2)cc(OC)c1OC (stereo unspecified)	none
CC(C(=O)N1CCCCC1)N1Cc2ccccc2C1=O (stereo unspecified)	none
CC1(C)CC(=O)C2=C(C1)Nc1ccc3ccccc3c1C2c1ccco1 (stereo unspecified)	none

Compound activity (PubChem)
